Test results as given in PubChem BioAssay.
The source made the active and inactive calls. Unless noted, how the calls were made is not given here.

Assays:
[1] = compounds binding Alexa647 anti-His antibody – biochemical, small-molecule microarray, 635 nm fluorescence, artefact control for SMM control protein annotation, primary screen (AID 1128); conditions: higher = more signal;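 further: score merges feature fluorescence with signal-to-noise for each printed compound spot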
[2] = system: Human papillomavirus type 1a E7 protein (residues 1-88); test: HPV1a E7 small-molecule binders, primary screen, biochemical, small-molecule microarray, residues 1-88, 635 nm (AID 1129); conditions: small-molecule microarray binding, fluorescence 635 nm; higher = more signal
[3] = target: Focal adhesion kinase 1 (Homo sapiens) (UniProt Q05397); test: PTK2 protein binding on printed compound slides – biochemical, small-molecule microarray, 635/667 nm fluorescence, BSA, DTT, primary screen (AID 1130); conditions: 635 nm fluorescence, higher = more signal;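 further: composite of spot emission at 667 nm and signal to noise over triplicate slides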
[4] = system: Fibrinogen (Alexa647-labelled); test: Alexa647-fibrinogen binding to printed small molecules – biochemical, small-molecule microarray, 635/667 nm fluorescence, artefact control for SMM control-protein annotation, profiling panel (AID 1131); conditions: fibrinogen-A647 binding fluorescence, higher = more signal;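 further: z-score merges 667 nm fluorescence with per-spot signal-to-noise over triplicate slides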
[5] = target: Follistatin (Homo sapiens) (UniProt P19883); test: FST protein binding to printed compounds – biochemical, small-molecule microarray, 635/667 nm fluorescence, primary screen (AID 1132); conditions: 635 nm fluorescence, higher = more signal
[6] = target: Fibroblast growth factor 2 (Homo sapiens) (UniProt P09038); test: basic fibroblast growth factor binding to printed compounds – biochemical, small-molecule microarray, 635/667 nm fluorescence, primary screen (AID 1133); conditions: FGF2, fluorescence 635/667, higher = more signal
[7] = JC-1 mitochondrial potential readout, lung cancer cells – cell-based, A549, JC-1 fluorescence, basal, 24 h, 100 nL, profiling panel (AID 1138); conditions: higher = more signal;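 further: A549 lung adenocarcinoma cells under basal conditions with no added stimulus; test concentration not given here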
Lefty1 = Lefty1 protein binding to printed compounds – biochemical, small-molecule microarray, 635/667 nm fluorescence, primary screen (AID 1139); conditions: fluorescence 635/667, higher = more signal
[8] = system: wheat germ agglutinin (Triticum aestivum), Alexa647-labelled; test: Alexa647-WGA lectin binding to printed small molecules – biochemical, small-molecule microarray, 635/667 nm fluorescence, artefact control for SMM control-protein annotation, profiling panel (AID 1140); conditions: WGA-A647 binding, 635 nm fluorescence, higher = more signal;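 further: score merges 667 nm feature emission with signal to noise over triplicate slides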
[9] = target: Luciferin 4-monooxygenase (Photinus pyralis) (UniProt P08659); test: inhibition of purified Photinus pyralis luciferase – biochemical, luminescence, purified enzyme, 2006 set, primary screen (AID 1141); conditions: purified firefly luciferase, SteadyGlo luminescence, 30 min; higher = more signal, called active from +8 up or from −8 down;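 further: cell-free assay with purified firefly luciferase at 100 ng per well in PBS; test concentration not given here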
[10] = system: Wnt5a (protein binding on small-molecule microarray); test: small molecules binding Wnt5a protein – biophysical, small-molecule microarray, 635/667 nm fluorescence, primary screen (AID 1142); conditions: 635 nm fluorescence, higher = more signal;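 further: fluorescence read at 667 nm with signal to noise per printed feature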
[11] = ATP-based viability of Huh7 replicon cells – cell-based, CellTiter-Glo luminescence, basal, 48 h, cytotoxicity control for HCV replication inhibitor project, primary screen (AID 1143); conditions: higher = more signal, called active from +8 up or from −8 down;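 further: Huh7 hepatoma cells carrying a hepatitis C replication reporter with no stimulus; test concentration not given here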
[12] = Pseudomonas biofilm growth suppression – PAO1 strain, BacTiter-Glo luminescence, LB-PBS, primary screen (AID 1144); conditions: P. aeruginosa PAO1 biofilm, 12 h, higher = more signal
[13] = basal CRE-LacZ reporter activity in PC12 – cell-based, unstimulated, primary screen (AID 1145); conditions: no forskolin, luminescence, 4.5 h, higher = more signal, called active from +8 up or from −8 down
[14] = forskolin-driven CRE-LacZ activity in PC12 – cell-based, CRE-LacZ reporter, forskolin-stimulated, primary screen (AID 1146); conditions: luminescence, 4.5 h, higher = more signal, called active from +8 up or from −8 down;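 further: PC12 cells with 6xCRE LacZ reporter stimulated by forskolin 10 µM; beta-galactosidase reporter signal reflecting CREB driven transcription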
[15] = target: Streptavidin (Streptomyces avidinii) (UniProt P22629); test: compounds binding control protein streptavidin – biophysical, small-molecule microarray, 635/667 nm fluorescence, artefact control for SMM compound annotation, primary screen (AID 1147); conditions: higher = more signal;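 further: signal reflects streptavidin binding to arrayed compounds as a control protein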
[16] = probe aInhba binding on compound microarray – biochemical, small-molecule microarray, 635/667 nm fluorescence, primary screen (AID 1148); conditions: higher = more signal;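 further: score merges 667nm spot fluorescence with signal-to-noise for antibody binding to printed compounds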
Torsin-1A (Homo sapiens) [17] = target: Torsin-1A (Homo sapiens) (UniProt O14656); test: TOR1A wild-type binding on microarray – cell lysate, small-molecule microarray, lysate, 635/667 nm, primary screen (AID 1149); conditions: COS7 hTOR1A-WT lysate, 635 nm fluorescence, higher = more signal
Torsin-1A (Homo sapiens) [18] = target: Torsin-1A (Homo sapiens) (UniProt O14656); test: torsin A mutant lysate binding on microarrays – cell lysate, small-molecule microarray, COS7 lysate, 635/667 nm fluorescence, primary screen (AID 1150); conditions: COS7 hTOR1A mutant lysate, 635 nm fluorescence, higher = more signal;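 further: score pools 667 nm emission and signal to noise measuring lysate protein binding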
[19] = system: Sonic hedgehog protein (Shh); test: Sonic hedgehog microarray binding compounds – biochemical, small-molecule microarray, 635/667 nm fluorescence, primary screen (AID 1151); conditions: 635 nm fluorescence, higher = more signal;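 further: Shh protein binding to compounds spotted on small-molecule microarray slides; score combines spot fluorescence intensity with signal-to-noise across triplicate slides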

Sequence of Focal adhesion kinase 1 (Homo sapiens) (Q05397 whole entry, looked up): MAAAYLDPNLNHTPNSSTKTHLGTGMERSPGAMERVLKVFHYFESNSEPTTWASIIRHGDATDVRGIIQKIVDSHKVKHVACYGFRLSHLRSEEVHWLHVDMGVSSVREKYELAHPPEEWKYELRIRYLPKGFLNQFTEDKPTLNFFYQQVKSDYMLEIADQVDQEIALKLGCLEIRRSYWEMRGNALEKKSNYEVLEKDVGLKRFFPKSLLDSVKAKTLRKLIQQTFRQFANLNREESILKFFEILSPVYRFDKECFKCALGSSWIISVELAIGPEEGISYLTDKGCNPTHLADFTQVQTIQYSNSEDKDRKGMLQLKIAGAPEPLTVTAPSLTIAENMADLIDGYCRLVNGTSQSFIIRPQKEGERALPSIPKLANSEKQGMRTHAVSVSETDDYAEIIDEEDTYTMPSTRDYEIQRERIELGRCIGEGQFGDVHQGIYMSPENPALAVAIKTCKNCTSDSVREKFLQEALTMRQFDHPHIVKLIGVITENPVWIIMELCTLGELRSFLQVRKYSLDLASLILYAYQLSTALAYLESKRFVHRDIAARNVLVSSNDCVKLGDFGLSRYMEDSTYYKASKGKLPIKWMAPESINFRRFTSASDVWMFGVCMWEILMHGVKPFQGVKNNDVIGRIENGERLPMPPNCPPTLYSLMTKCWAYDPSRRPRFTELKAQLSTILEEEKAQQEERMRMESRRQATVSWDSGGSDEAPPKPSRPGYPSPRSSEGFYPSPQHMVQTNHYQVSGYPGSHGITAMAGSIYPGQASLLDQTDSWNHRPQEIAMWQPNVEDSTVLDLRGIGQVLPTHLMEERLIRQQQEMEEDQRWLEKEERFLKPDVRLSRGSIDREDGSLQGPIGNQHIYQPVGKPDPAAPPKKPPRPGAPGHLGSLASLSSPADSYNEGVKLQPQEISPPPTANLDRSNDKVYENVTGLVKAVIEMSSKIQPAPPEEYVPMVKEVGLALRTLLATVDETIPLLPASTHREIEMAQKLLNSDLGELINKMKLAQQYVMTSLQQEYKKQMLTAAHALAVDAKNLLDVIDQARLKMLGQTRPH
Sequence of Streptavidin (Streptomyces avidinii) (P22629 whole entry, looked up): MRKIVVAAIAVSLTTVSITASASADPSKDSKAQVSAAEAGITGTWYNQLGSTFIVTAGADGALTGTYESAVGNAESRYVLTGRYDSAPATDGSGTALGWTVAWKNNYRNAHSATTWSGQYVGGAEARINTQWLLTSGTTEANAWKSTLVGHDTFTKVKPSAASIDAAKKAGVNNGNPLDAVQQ
Sequence of Torsin-1A (Homo sapiens) (O14656 whole entry, looked up): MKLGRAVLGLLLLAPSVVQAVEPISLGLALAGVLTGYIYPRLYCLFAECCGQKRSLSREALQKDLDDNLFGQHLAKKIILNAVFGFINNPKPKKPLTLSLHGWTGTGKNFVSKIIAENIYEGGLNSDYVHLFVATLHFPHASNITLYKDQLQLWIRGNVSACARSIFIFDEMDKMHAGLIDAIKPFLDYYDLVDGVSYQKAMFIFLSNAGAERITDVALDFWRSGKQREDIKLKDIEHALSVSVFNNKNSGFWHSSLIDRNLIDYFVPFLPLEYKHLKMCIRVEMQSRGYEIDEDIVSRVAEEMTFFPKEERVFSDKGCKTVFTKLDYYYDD
Sequence of Luciferin 4-monooxygenase (Photinus pyralis) (P08659 whole entry, looked up): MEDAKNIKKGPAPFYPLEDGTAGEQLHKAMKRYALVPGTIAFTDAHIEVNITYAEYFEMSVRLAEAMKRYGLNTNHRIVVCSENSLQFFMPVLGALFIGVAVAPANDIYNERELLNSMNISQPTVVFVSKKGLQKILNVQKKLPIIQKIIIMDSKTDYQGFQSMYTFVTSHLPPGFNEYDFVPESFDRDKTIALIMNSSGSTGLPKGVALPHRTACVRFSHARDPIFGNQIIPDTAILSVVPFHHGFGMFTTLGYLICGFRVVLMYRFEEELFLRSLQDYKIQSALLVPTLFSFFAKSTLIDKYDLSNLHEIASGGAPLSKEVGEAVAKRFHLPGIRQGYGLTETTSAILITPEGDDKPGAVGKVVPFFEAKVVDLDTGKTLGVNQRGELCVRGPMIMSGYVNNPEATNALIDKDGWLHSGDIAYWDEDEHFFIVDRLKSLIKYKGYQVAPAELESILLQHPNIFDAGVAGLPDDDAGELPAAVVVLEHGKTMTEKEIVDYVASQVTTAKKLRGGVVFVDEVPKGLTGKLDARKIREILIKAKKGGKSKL
Sequence of Follistatin (Homo sapiens) (P19883 whole entry, looked up): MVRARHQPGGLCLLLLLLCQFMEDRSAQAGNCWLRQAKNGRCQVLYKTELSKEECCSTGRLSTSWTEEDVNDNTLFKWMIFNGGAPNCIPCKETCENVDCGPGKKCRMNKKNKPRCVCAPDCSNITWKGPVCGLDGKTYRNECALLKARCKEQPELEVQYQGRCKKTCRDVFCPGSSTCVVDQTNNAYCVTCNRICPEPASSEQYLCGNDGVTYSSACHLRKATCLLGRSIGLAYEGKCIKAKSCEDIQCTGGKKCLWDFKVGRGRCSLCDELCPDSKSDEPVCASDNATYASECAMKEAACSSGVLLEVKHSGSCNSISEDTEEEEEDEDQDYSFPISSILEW
Sequence of Fibroblast growth factor 2 (Homo sapiens) (P09038 whole entry, looked up): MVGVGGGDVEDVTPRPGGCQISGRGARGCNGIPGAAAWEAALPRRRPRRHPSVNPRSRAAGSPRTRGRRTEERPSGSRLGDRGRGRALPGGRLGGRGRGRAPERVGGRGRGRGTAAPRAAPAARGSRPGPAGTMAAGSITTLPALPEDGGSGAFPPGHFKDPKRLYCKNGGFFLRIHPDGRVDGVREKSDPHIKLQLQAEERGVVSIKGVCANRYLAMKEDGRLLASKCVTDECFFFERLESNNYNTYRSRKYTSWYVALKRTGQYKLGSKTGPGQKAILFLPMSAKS

SMILES	composite z-score [1]	composite z-score [2]	composite z-score [3]	composite z-score [4]	composite z-score [5]	composite z-score [6]	z-score [7]	composite z-score (Lefty1)	composite z-score [8]	z-score [9]	composite z-score [10]	z-score [11]	z-score [12]	z-score [13]	z-score [14]	composite z-score [15]	composite z-score [16]	composite z-score (Torsin-1A (Homo sapiens) [17])	composite z-score (Torsin-1A (Homo sapiens) [18])	composite z-score [19]
CCC[C@@H]1C=C(C(=O)O)[C@H](c2ccc(C)cc2)N1S(=O)(=O)c1ccc(C)cc1	1.65	1.29	0.354	1.04	0.118	-0.502	-0.564	-0.234	0.945	1.79 (inactive)	0.0266	0.224 (inactive)	-0.0655 (inactive)	-0.527 (inactive)	0.348 (inactive)	0.981	-0.0087	0.837	1.38	-0.65
O=C1O[C@@H](c2ccccc2)[C@@H](c2ccccc2)N2[C@@H](c3ccccc3OCCO)[C@]3(C(=O)Nc4ccc(C#CC5(O)CCCCCC5)cc43)[C@@H](C(=O)Nc3nc4ccccc4s3)[C@H]12	1.22	1.21	0.237	0.991	1.25	1.02	-1.98	0.744	0.847	-0.84 (inactive)	0.555	-5 (inactive)	0.207 (inactive)	0.224 (inactive)	0.474 (inactive)	1.22	-0.0195	0.711	0.659	0.902
COCCOC(=O)N1C(=O)[C@@]2(c3cc(C#CCC(C(=O)OC)C(=O)OC)ccc31)[C@H](c1ccc(O)cc1)N1[C@H](c3ccccc3)[C@H](c3ccccc3)OC(=O)[C@H]1[C@@H]2C(N)=O	1.54	1.23	0.242	0.75	0.857	1.33	-0.82	0.366	0.252	-0.78 (inactive)	0.641	-0.427 (inactive)	0.075 (inactive)	-0.329 (inactive)	0.305 (inactive)	1.04	0.215	1.61	1.35	0.922
COc1ccc(C(=O)Nc2cccc(CN3C(=O)[C@@]4(O[C@@H](CCn5cc(CCO)nn5)[C@H]([Si](C)(C)c5ccc(OC)cc5)[C@H]4C)c4ccccc43)c2)cc1	1.38	1.16	0.582	0.701	1.35	1.51	-0.0548	1.29	0.701	-0.775 (inactive)	0.504	-8.01 (active)	-0.609 (inactive)	8.36 (active)	-1.29 (inactive)	0.37	0.0184	0.503	0.347	1.72
COCCOC(=O)N1C(=O)[C@@]2(c3cc(C#CC4=CCCCC4)ccc31)[C@H](C(=O)NC[C@H](O)c1ccccc1)[C@H]1C(=O)O[C@H](c3ccccc3)[C@H](c3ccccc3)N1[C@@H]2c1ccc(O)cc1	0.0524	1.19	0.703	0.86	1.32	1.32	-1.23	0.861	0.845	-1.31 (inactive)	0.236	-3.91 (inactive)	1.19 (inactive)	0.208 (inactive)	-1.04 (inactive)	1	0.221	0.838	0.652	1.34
COC(=O)C(CC#Cc1ccc2c(c1)[C@]1(C(=O)N2)[C@H](C(=O)NC[C@H](O)c2ccccc2)[C@H]2C(=O)O[C@H](c3ccccc3)[C@H](c3ccccc3)N2[C@@H]1c1ccc(OCCO)cc1)C(=O)OC	1.5	1.21	0.538	0.957	1.25	0.937	-1.32	1.69	1.21	-1.83 (inactive)	1.08	-1.02 (inactive)	-0.419 (inactive)	0.0653 (inactive)	-0.291 (inactive)	2.55	0.859	1.69	1.09	1.6
COc1ccc(NN2C(C(O)c3ccc(OC)c(OCc4ccccc4)c3)C=CC3C(=O)N(C4CCCCC4)C(=O)C32)cc1 (stereo not given)	0.867	1.21	0.625	1.01	1.29	0.0862	0.492	0.461	0.571	1.16 (inactive)	0.285	-2.17 (inactive)	-1.73 (inactive)	-0.322 (inactive)	0.693 (inactive)	1.19	0.0769	-0.196	0.185	-0.504
O=C(O)[C@@]1(Cc2ccccc2)N=C(c2ccc(OCCCO)cc2)O[C@H]1c1ccccc1	1.31	-0.112	-0.233	0.967	0.572	-0.686	0.593	0.194	0.915	1.16 (inactive)	-0.243	-0.637 (inactive)	-0.622 (inactive)	-0.286 (inactive)	-0.215 (inactive)	-0.28	0.166	-0.184	1.4	0.422
CC(C)(C)N1CC=CC23O[C@@H]4C=CCOC(=O)[C@@H]4[C@H]2C(=O)N(CCCCCO)[C@@H]3C1=O (stereo not given in full)	3.57	-1.45	-0.758	-2.1	-0.889	-0.326	-0.879	-1.17	-1.31	0.107 (inactive)	-0.248	0.228 (inactive)	0.123 (inactive)	-0.631 (inactive)	0.687 (inactive)	-1.41	-0.421	-0.803	-1.05	-0.15
CC(C)=CCCC(C)=CC(O)C1C=CC2C(=O)N(c3ccccc3)C(=O)C2N1Nc1ccccc1 (stereo not given)	1.79	1.18	0.63	1.01	1.14	0.227	-0.773	0.16	1.3	0.0145 (inactive)	0.744	0.311 (inactive)	-0.786 (inactive)	0.819 (inactive)	1.7 (inactive)	2.04	0.596	0.0777	0.253	0.0068
CCOc1cc(C(O)C2C=CC3C(=O)N(c4ccccc4)C(=O)C3N2Nc2ccc([N+](=O)[O-])cc2)ccc1O (stereo not given)	0.73	1.06	0.106	0.0405	0.165	0.0474	-1.52	0.107	0.14	-0.021 (inactive)	-0.0182	-1.04 (inactive)	-0.222 (inactive)	2.28 (inactive)	0.507 (inactive)	0.439	-0.101	-0.431	0.196	-0.231
